Broadly, the inhibition is the relative decrease from the control value, in per cent.

This is an account of results in PubChem BioAssay.

Assay [1] is described as follows: yeast TOR pathway RPL19A-GFP modulators, primary screen, cell-based, S. cerevisiae, multiplex flow cytometry (AID 1862; in the data active = percent of DMSO control GFP below about 86%;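 note: lower values mimic rapamycin by blocking the RPL19A rise seen in DMSO cells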). The note with it: S. cerevisiae RPL19A-GFP strain, flow cytometry fluorescence, 3 h; at 10 µM; stronger effect = lower value.
Assay [2] can be described thus: modulators of MEP2-GFP levels in yeast, primary screen, S. cerevisiae, multiplex flow cytometry (AID 1867;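 active = GFP response, as percent of the DMSO control, above the screen-wide mean plus 3 SD, about 139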;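 note: median GFP channel fluorescence of barcode-gated MEP2-GFP cells measured by flow cytometry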). The conditions noted are these: S. cerevisiae MEP2-GFP strain, 3 h, at 10 µM, stronger effect = higher value, 100% means same as DMSO wells.
Assay [3] is described as follows: modulators of CIT2-GFP expression in yeast, primary screen, S. cerevisiae, GFP fusion, multiplex flow cytometry (AID 1870;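 active = percent response above a set limit, the screen-wide mean plus 3 SD, cut at about 130% in these data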;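 note: barcoded CIT2-GFP strain pooled with four other GFP strains with rapamycin as positive control; median GFP fluorescence per well over plate mean of DMSO wells so 100% = DMSO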). The conditions noted are these: 3 h, at 10 µM, stronger effect = higher value.
A short description of assay [4]: modulators of LAP4-GFP expression in yeast, primary screen, S. cerevisiae, multiplex flow cytometry (AID 1873;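 active = GFP signal, as percent of the solvent control, above the screen mean plus 3 SD, about 149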). The note with it: 3 h, at 10 µM, stronger effect = higher value. Background: In flow cytometry, cells or beads pass a laser one at a time.
Assay [5] in a line: modulators of AGP1-GFP expression in yeast TOR pathway, primary screen, cell-based, multiplex flow cytometry, S. cerevisiae (AID 1887;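 active = GFP signal above the screen-wide mean plus 3 SD, that is over about 124.5% of the solvent control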;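 note: AGP1-GFP fusion strain of S. cerevisiae within a five-strain barcoded multiplex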). The note with it: 3 h, at 10 µM, stronger effect = higher value.
Assay [6] in a line: inhibitors of CD8+ T cell-vesicle binding, pilot screen, LFA-1/ICAM-1 modulator project, MLPCN validation set, flow cytometry (AID 2523).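 For vesicle binding response: mean PE anti-B7-1 fluorescence of CD8+ cells relative to row control; 100% = QL9-loaded vesicles with DMSO vehicle in the same plate row.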 The note with it: 2C mouse CD8+ T cells, at 7 µM, stronger effect = lower value; double positive events: measured here: CD8+/vesicle+ event percentage.
The target in assay [7] is Integrin beta-1 (Homo sapiens) + Integrin alpha-4 (Homo sapiens) (UniProt P13612+P05556). The assay can be described thus: inhibition of HUTS-21 binding to VLA-4, pilot screen, VLA-4 allosteric modulator project, U937 cells, HUTS-21 mAb, flow cytometry, validation set (AID 2674;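 active = inhibition above 50%, about 3 SD of the validation set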;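 note: antibody binding induced by the VLA-4 ligand LDV present at three times its Kd; 0% = LDV ligand with antibody and no compound and 100% = antibody without LDV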). The conditions noted are these: HUTS-21 LIBS mAb binding, at 6.7 µM, stronger effect = higher value, binding induced by LDV ligand.

Assay [8] in a line: superoxide lowering in aged yeast cells, pilot screen, validation compound set (AID 2706;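 active = superoxide response below 65% of plate, a cut near 3 SD across the whole screen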;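 note: yeast exposed to compound for one week at 30 degrees C before staining; 100% = mean of all compound wells on the same plate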). The note with it: S. cerevisiae aging, superoxide DHE fluorescence; at 10 µM, stronger effect = lower value.
In assay [9] the target is Beta-adrenergic receptor kinase 1 (Homo sapiens) (UniProt P25098). Nature of the assay: GRK2 binders displacing RNA aptamer, biochemical, validation, human GRK2, bead flow cytometry (AID 488806;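 active = aptamer binding inhibition above 30%, about 3 SD of noise from non-fluorescent compounds; inactive = inhibition at or below 30%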). The note with it: bead-bound GRK2, FAM-aptamer displacement, at 10 µM, stronger effect = higher value.
The target of assay [10] is AP-2 complex subunit beta (Homo sapiens) (UniProt P63010). The assay can be described thus: inhibitors of arrestin peptide binding to AP2, pilot screen, biochemical, validation set, GST-AP2 beads, flow cytometry (AID 504541;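 active = inhibition above 54%, about 3 SD of non-fluorescent compounds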;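 note: AP2 carries R879A mutation and is captured from E. coli lysate; bead-bound FITC arrestin peptide fluorescence measuring arrestin peptide binding to AP2; 0% = DMSO wells and 100% = excess unlabeled arrestin peptide control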). The conditions noted are these: FITC arrestin peptide, at 10 µM, stronger effect = higher value, AP2 beta2 appendage fragment, R879A mutant.
Assay [11] in a line: yeast V-ATPase proton transport modulators, S. cerevisiae, pHLuorin, HTS validation (AID 504600; in the data active = response above about 15%;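 note: plate controls were DMSO for no effect and reference compound for full effect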). The note with it: S. cerevisiae pHLuorin cytosolic pH, at 10 µM, stronger effect = higher value.
Assay [12] relates to anti-desmoglein-3 scFv antibody binding to human DSG3. Nature of the assay: inhibitors of anti-DSG3 scFv binding to DSG3, pilot screen, biochemical, validation compound set, bead-based, flow cytometry (AID 588368;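 active = binding below the plate cutoff, the plate median minus 3 SD, with a reading above zero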;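 note: signal is the median channel fluorescence of bead-bound GFP antibody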). The conditions noted are these: Protein G beads, DSG3-Fc, scFv-GFP binding, at 10 µM, stronger effect = lower value.
Assay [13] is described as follows: inhibitors of fungal efflux pumps CDR1, CDR2, MDR1, pilot screen, validation compound set, multiplex, phenotypic (AID 588506;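 active = efflux inhibition above 0.42, the validation set average plus 4 SD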;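 note: Nile Red retained in cells so higher fluorescence means more efflux inhibition; 0 = negative control wells and 1 = enniatin B 25 µM full block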). The note with it: S. cerevisiae pump-expressing triplex, Nile Red efflux flow cytometry; at 10 µM; stronger effect = higher value; the pumps come from Candida albicans.
For assay [14], the target named is ATP-binding cassette sub-family B member 6 (Homo sapiens) (UniProt Q9NP58). Nature of the assay: ABCB6 transporter inhibitors, pilot screen, K562-ABCB6 cells, flow cytometry, validation set (AID 588550;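 active = inhibition above the screen-wide mean plus 3 SD, about 51%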;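 note: 0% = DMSO wells and 100% = benzethonium chloride 70 µM positive control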). The conditions noted are these: K562-ABCB6 porphyrin accumulation, 1 h, at 10 µM, stronger effect = higher value.
Assay [15] can be described thus: promoters of myeloid differentiation in arrested cells, primary screen, cell-based, GFP/MAC1 double positive, flow cytometry, validation set (AID 588685;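 active = differentiation response of at least 50%, scaled between solvent and reference control, from cells with both markers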;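 note: compound exposure lasts four days before antibody staining and flow analysis; 0% = DMSO wells and 100% = 5 µM fulvestrant positive control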). The note with it: ER-HoxA9 marrow cells, stronger effect = higher value, normalized: vehicle 0, fulvestrant 100.
The target of assay [16] is Beta-2 adrenergic receptor (Homo sapiens) (UniProt P07550). Nature of the assay: beta2AR agonists driving receptor internalization, pilot screen, cell-based, FAP fluorogen, flow cytometry, validation set (AID 504459;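 active = percent response above 42, roughly 3 SD of non-fluorescent test compounds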;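 note: agonist-driven loss of surface beta2AR via internalization measured by FAP dye flow cytometry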). The conditions noted are these: Am2.2-beta2AR cells, FAP surface receptor flow cytometry; at 10 µM; stronger effect = higher value.

SMILES strings stand for the structures. Results filed as inconclusive are left out. Activity calls are given as the source filed them.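 Rule for the calls, unless noted: active = response below a set limit, under 55% cells CD8-positive and vesicle-bound, and CD8 cells' 90th-percentile brightness under 279; inactive = the rest.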

Chain of ATP-binding cassette sub-family B member 6 (Homo sapiens) (Q9NP58 whole entry, looked up): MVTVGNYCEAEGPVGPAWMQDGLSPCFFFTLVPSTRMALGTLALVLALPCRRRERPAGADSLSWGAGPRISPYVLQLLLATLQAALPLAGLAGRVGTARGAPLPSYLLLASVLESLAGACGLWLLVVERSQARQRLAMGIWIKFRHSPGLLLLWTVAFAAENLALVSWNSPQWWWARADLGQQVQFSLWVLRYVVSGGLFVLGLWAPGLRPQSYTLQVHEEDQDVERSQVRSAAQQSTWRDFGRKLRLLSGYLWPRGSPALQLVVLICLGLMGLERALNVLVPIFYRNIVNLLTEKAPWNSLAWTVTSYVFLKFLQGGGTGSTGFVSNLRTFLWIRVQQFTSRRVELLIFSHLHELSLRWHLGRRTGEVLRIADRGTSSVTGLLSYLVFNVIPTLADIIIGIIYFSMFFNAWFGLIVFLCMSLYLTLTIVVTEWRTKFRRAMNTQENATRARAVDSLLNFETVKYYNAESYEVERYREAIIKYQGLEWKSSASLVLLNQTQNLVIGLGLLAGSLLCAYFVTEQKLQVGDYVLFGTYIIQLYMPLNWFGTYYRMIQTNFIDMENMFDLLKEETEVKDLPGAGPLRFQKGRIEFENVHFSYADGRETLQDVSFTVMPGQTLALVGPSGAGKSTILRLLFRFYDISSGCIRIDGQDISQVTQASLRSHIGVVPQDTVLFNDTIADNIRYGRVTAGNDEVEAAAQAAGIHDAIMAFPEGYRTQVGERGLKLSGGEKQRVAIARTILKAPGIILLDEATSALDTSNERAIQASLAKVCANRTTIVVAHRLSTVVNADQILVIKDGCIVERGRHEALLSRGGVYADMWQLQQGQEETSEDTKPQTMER
Chain of Beta-adrenergic receptor kinase 1 (Homo sapiens) (P25098 whole entry, looked up): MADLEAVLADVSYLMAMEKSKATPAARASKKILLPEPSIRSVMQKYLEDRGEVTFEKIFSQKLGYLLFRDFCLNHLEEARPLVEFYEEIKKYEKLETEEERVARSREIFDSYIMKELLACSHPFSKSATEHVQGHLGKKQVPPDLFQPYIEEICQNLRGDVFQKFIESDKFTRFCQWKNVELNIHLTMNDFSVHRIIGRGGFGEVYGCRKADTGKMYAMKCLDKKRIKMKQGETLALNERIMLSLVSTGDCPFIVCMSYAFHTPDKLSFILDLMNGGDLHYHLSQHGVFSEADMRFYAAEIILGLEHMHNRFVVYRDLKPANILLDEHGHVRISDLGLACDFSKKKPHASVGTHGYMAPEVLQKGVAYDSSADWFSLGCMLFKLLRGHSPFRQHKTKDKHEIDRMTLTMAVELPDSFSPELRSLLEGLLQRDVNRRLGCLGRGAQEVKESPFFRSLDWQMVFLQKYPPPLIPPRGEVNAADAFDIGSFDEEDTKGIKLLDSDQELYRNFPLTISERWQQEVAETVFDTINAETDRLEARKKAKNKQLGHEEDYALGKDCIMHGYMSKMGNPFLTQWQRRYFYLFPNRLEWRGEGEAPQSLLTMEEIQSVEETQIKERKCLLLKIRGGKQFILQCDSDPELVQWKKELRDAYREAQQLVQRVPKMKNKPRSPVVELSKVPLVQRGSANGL
Chain of Integrin beta-1 (Homo sapiens) + Integrin alpha-4 (Homo sapiens) (P05556 whole entry, looked up): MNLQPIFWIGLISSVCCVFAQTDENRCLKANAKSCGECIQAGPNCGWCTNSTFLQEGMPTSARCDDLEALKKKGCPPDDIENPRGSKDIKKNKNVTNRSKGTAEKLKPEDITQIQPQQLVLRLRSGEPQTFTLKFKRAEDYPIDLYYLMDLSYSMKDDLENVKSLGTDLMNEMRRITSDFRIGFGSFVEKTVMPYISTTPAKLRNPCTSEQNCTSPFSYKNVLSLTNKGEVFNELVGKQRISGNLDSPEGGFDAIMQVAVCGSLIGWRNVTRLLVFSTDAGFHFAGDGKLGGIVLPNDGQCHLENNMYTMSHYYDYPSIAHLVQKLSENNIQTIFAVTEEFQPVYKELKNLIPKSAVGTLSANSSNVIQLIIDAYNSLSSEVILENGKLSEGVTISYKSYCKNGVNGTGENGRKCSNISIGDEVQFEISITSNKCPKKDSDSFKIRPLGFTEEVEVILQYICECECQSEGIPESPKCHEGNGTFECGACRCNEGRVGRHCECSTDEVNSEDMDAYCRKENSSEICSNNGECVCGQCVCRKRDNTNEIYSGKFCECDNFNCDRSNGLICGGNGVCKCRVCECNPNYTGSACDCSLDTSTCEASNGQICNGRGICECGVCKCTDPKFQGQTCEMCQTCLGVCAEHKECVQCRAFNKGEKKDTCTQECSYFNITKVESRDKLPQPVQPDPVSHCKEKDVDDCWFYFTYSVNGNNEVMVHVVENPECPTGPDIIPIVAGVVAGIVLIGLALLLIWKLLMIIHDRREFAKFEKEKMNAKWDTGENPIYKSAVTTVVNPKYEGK
Chain of Integrin beta-1 (Homo sapiens) + Integrin alpha-4 (Homo sapiens) (P13612 whole entry, looked up): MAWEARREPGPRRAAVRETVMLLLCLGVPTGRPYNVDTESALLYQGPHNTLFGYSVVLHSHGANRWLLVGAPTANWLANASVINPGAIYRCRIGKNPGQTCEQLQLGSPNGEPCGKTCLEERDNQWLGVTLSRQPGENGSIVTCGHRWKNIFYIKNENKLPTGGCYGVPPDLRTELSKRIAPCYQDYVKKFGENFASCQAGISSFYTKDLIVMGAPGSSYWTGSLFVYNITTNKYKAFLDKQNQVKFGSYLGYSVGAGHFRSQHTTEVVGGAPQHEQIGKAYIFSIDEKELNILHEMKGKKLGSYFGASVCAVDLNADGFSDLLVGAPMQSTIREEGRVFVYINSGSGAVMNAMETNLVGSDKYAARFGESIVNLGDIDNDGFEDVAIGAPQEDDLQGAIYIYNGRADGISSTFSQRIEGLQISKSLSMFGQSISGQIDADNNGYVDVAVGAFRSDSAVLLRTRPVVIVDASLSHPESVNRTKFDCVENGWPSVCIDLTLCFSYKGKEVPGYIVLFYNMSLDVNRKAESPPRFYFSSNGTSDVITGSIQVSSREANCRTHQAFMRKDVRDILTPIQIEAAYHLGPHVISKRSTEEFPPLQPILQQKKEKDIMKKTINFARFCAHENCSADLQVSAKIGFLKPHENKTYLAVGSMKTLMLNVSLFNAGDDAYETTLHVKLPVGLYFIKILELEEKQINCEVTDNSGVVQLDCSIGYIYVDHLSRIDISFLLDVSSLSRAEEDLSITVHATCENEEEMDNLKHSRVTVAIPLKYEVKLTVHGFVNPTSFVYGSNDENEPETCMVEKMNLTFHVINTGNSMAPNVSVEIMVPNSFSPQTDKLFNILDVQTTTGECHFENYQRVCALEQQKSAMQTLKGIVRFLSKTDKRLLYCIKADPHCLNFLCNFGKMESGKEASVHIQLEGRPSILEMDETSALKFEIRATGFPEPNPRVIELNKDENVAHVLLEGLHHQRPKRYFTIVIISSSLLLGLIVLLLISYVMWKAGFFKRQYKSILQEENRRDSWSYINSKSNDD
Chain of AP-2 complex subunit beta (Homo sapiens) (P63010 whole entry, looked up, the tested form may be a part, one chain of several): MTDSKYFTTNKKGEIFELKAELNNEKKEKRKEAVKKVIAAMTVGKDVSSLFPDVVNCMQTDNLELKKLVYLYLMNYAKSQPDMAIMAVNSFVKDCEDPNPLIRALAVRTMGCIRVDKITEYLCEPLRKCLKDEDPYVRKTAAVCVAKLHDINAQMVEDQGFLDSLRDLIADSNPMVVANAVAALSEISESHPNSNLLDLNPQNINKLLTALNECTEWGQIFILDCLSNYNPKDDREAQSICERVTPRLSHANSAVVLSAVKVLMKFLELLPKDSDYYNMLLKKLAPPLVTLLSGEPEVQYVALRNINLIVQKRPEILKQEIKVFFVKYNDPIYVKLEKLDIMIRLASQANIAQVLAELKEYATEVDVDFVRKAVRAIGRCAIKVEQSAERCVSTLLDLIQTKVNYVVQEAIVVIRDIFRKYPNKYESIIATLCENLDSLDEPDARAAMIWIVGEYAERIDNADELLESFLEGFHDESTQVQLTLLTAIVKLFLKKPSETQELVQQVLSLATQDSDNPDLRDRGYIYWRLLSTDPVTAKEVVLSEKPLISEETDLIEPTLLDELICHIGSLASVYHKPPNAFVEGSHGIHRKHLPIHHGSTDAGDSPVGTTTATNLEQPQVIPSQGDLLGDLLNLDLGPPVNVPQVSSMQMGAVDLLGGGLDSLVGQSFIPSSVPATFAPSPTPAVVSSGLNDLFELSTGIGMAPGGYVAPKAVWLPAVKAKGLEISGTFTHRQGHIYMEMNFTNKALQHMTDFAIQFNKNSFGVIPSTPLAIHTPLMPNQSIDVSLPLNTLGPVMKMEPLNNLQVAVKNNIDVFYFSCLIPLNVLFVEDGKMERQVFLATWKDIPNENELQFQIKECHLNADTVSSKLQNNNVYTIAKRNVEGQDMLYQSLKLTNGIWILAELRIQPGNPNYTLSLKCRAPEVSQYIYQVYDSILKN
Chain of Beta-2 adrenergic receptor (Homo sapiens) (P07550 whole entry, looked up): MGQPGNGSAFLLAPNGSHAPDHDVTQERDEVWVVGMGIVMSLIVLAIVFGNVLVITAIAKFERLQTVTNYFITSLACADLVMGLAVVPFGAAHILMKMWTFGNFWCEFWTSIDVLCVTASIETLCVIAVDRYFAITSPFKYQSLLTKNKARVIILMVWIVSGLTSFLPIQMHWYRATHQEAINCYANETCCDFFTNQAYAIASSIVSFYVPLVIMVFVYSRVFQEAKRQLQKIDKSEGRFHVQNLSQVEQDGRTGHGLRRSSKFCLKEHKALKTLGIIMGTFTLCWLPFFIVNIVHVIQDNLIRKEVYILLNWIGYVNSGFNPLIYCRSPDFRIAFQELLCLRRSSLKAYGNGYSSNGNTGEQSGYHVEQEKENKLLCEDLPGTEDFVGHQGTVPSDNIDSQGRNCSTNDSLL

As for `CC(C)Oc1ccc(C(CC(=O)O)c2ccc(F)cc2)cc1` (centres undefined), the percent of DMSO control GFP in assay [1] was 102% (inactive). Further, the GFP response vs DMSO in assay [2] was 108% (inactive); in assay [4], 113% (inactive). In [3], the percent response of DMSO control was 92% (inactive). In addition, the GFP response, % of DMSO in assay [5] is 90.4% (inactive). Also, the double positive events in assay [6] turned out to be 62.7%. Moreover, the vesicle binding response in assay [6] was 164% (inactive). In addition, the inhibition in [7] is 9.09% (inactive); in assay [10], -6.35% (inactive); in assay [14], 5% (inactive). For the same compound, the superoxide response (% of plate) in assay [8] was 105% (inactive). In addition, in [9], the aptamer binding inhibition was 5% (inactive). Besides, in assay [11], the response is 3.61% (inactive). Also, the binding (% of control) in assay [12] is 96.7% (inactive). Further, the efflux inhibition (fraction of control) in [13] was 0.18 (inactive). Further, the differentiation response in [15] is -18% (inactive).
For the compound `CN(C)c1nc(N(C)C)nc(N(C)C)n1`, the percent of DMSO control GFP in assay [1] was 94.6% (inactive). Moreover, the GFP response vs DMSO was 103% (inactive) in assay [2] and 97.4% (inactive) in assay [4]. The percent response of DMSO control in [3] was 97.9% (inactive). In assay [5], the GFP response, % of DMSO is 94.2% (inactive). Further, the double positive events in assay [6] came to 63%. The vesicle binding response in assay [6] was 181% (inactive). The inhibition in [7] is 5.36% (inactive); in assay [10], 47.8% (inactive); in [14] it was 9% (inactive). Also, the superoxide response (% of plate) in assay [8] is 95.5% (inactive). The aptamer binding inhibition in [9] is 0% (inactive). Besides, in assay [11], the response is -8.12% (inactive). Moreover, in assay [12], the binding (% of control) was 99.3% (inactive). In assay [13], the efflux inhibition (fraction of control) is 0.78 (active). Also, the differentiation response in assay [15] was 14.3% (inactive).
`CCCCC1C(=O)N(c2ccccc2)N(c2ccccc2)C1=O`: in [1], the percent of DMSO control GFP is 98.1% (inactive). For the same compound, the GFP response vs DMSO in [2] was 117% (inactive); in assay [4], 89.7% (inactive). The percent response of DMSO control in assay [3] is 101% (inactive). The GFP response, % of DMSO in [5] is 97.5% (inactive). In assay [6], this compound came in with a double positive events of 66%. The vesicle binding response in assay [6] is 258% (inactive). Further, the inhibition is 3.55% (inactive) in [7], 33.1% (inactive) in [10] and 8% (inactive) in [14]. Also, the superoxide response (% of plate) in assay [8] is 94.9% (inactive). In addition, the aptamer binding inhibition in assay [9] was 0% (inactive). Also, the response in assay [11] was -1.74% (inactive). Besides, the binding (% of control) in [12] is 111% (inactive). The efflux inhibition (fraction of control) in assay [13] was -0.06 (inactive). For the same compound, the differentiation response in [15] is 17.2% (inactive).
On to `CC(=O)Nc1nc(CCC(C)C)cc2c1c(=O)oc1ccccc12`, for which, in [1], the percent of DMSO control GFP is 102% (inactive). The results for the GFP response vs DMSO in assay [2] and in assay [4] were 98.3% (inactive) and 96% (inactive), respectively. Also, the percent response of DMSO control in assay [3] was 100% (inactive). Further, the GFP response, % of DMSO in [5] is 88.6% (inactive). The compound further showed a double positive events in assay [6] of 60.5%. In addition, in assay [6], the vesicle binding response was 77.6% (inactive). The inhibition in assay [7] was 1.62% (inactive); in assay [10], 2.41% (inactive); in [14], -8% (inactive). Moreover, the aptamer binding inhibition in assay [9] is 0% (inactive). Moreover, the response in assay [16] is -19.1% (inactive); in assay [11] it was 0.7% (inactive). In addition, the binding (% of control) in assay [12] was 75.5% (inactive). Also, the efflux inhibition (fraction of control) in assay [13] is 0.39 (inactive). Besides, the differentiation response in assay [15] was 16.9% (inactive).
